In the library only some 2.2% were active in any assay of this set; here they are far more common.
NTR1 agonist = agonists of human neurotensin receptor NTR1. P30989. activation, % at 20 µM. NTR1-U2OS beta-arrestin-GFP spot imaging, agonist mode. hit rate 0.17% among 330,000. AID 493036;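 active = activation at or above 40% of the spot to cytoplasm intensity ratio, with at least 20 cells analyzed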;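 note: 0% = DMSO without peptide and 100% = 100 nM NTR1 peptide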
M1 ag parental = nonselective activator or artifact in parental CHO-K1 cells. Fluo-8 calcium fluorescence; scaled to maximal ATP response, vehicle zero. activation, % at 3 µM. hit rate 0.48% among 360,000; in the data active = activation above about 15%;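 note: untransfected CHO-K1 host cells lacking M1 receptor as counterscreen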
CHO-K1 Ca PAM = nonselective activator or artifact in parental CHO-K1 calcium assay; ATP EC20, Fluo-8 calcium fluorescence; 0% at ATP EC20, 100% at ATP max; activation, % at 3 µM; hit rate 0.02% among 360,000; AID 602247;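 active = activation above the run cutoff, the mean activation of all test compounds plus 3 SD, cut at about 40% in these data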;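 note: peak over basal fluorescence ratio in a 140 s read after ATP addition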
ANO1 block = mouse TMEM16A channel inhibition, primary screen. Q8BHY3. HEK293 TMEM16A/YFP iodide influx fluorescence, ionomycin. normalized B-score (activity score, 25-100; higher = stronger inhibition) at 10 µM. hit rate 1.2% among 310,000. AID 588511;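 active = ratio plate-corrected score three or more library SD toward inhibition, starting fluorescence score within five deviations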;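 note: score derived from kinetic fluorescence span divided by baseline fluorescence per well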
Target sequence (Q8BHY3 whole entry, looked up): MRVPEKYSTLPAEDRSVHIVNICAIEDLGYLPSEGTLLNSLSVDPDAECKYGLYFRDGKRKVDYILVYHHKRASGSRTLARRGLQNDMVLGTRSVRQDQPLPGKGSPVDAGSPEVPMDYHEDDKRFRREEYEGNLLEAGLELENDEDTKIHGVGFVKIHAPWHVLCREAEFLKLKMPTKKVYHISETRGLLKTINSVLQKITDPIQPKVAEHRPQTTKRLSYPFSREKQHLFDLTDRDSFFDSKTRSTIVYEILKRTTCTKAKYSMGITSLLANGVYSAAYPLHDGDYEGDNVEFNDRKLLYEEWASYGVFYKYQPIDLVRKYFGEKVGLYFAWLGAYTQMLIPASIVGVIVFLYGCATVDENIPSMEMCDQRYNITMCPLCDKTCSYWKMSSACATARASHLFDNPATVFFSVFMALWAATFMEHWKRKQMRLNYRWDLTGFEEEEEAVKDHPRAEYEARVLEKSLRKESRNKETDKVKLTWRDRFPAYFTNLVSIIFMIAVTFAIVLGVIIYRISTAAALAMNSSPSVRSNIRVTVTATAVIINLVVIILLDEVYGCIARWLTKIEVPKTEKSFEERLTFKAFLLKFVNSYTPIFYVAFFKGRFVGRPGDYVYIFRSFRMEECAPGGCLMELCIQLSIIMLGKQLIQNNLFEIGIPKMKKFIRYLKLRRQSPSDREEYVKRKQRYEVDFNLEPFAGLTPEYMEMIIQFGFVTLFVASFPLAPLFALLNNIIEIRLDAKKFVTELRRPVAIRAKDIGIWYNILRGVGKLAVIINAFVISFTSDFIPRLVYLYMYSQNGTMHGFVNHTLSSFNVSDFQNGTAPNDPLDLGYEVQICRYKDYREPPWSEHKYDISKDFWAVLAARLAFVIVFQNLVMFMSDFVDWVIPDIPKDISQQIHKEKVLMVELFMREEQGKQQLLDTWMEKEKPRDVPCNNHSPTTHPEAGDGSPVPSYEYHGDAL
ANO1 activ = activates or potentiates the mouse TMEM16A chloride channel; Q8BHY3; HEK293 TMEM16A/YFP-H148Q/I152L, iodide quench fluorescence; hits give low values; B-score at 10 µM; hit rate 0.3% among 340,000; AID 623877;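 active = fluorescence-ratio B-score plate-corrected deviation score at least 3 library SD below zero, with starting fluorescence score within 5 deviations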;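 note: channel opened by trigger with iodide after compound preincubation; score built on the fluorescence ratio of max minus min over baseline; more negative score means more quench and so TMEM16A activation or potentiation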
CHO-K1 Ca antag = counter-screen for M1 antagonists: effect in parental CHO-K1 cells | ATP-induced calcium, Fluo-8 fluorescence | inhibition, % at 3 µM | hit rate 0.6% among 360,000 | AID 602250;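 active = inhibition above a per-plate cutoff, the plate's mean sample inhibition plus 3 SD, cut at about 24% in these data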;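 note: 0% = DMSO plus EC80 ATP and 100% = DMSO alone without ATP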
* marks the source's active call; other numbers are inactive results; i = inactive; / = not tested or not shown.

SMILES	NTR1 agonist	M1 ag parental	CHO-K1 Ca PAM	ANO1 block	ANO1 activ	CHO-K1 Ca antag
CCCN(CC#CCOc1ccc(OC)cc1)CCC	-2.1	0.3	-2.7	i	-16.4*	-3.7
O=c1[nH]c2ccccc2n1C1CCN(C(c2ccccc2)c2nnnn2-c2ccc3c(c2)OCCO3)CC1 (stereo not drawn)	/	6.2	9.4	/	/	-16.8
COc1cc(O)c2c(c1)/C=C/C[C@H](O)[C@H](O)C(=O)CCC[C@H](C)OC2=O	/	0.4	4.2	/	/	-6.0
CCOc1cccc(=NC2CCCCC2)c2c(C)n(C)c(C)c12	11.0	1.8	20.9	100*	i	-19.9
CCOc1ccc(-c2c(C)n(-c3ccc(OCC)cc3)c3[n+]2CCCCC3)cc1	1.7	12.1	-15.1	25*	i	39.5*
c1ccc(CN2Cc3ccccc3-n3nncc3C2)cc1	/	1.4	16.9	/	/	-6.2
CCN(CC)C(=O)c1ccc(NC(=O)c2cc(S(=O)(=O)N3CCCCCC3)ccc2OC)cc1	-0.2	3.8	1.6	i	i	-3.3
N#CC1c2ccccc2-n2nncc2CN1Cc1cc(Cl)cc(Cl)c1 (stereo not drawn)	/	2.4	0.4	/	/	14.8
CC/C(=C\C=C\[C@@H]1C=C[C@@H]2CCC[C@H]2[C@@H]1C(=O)c1ccc[nH]1)[C@@H]1O[C@@H]([C@@H](C)C(=O)O)CC[C@@H]1C	5.9	/	/	100*	/	/
Nc1ccc2ccc3cccc[n+]3c2c1	-0.3	32.3*	19.9	i	i	-8.8
CCOC(=O)c1cccc(-[n+]2c(-c3ccccc3)cc(-c3ccccc3)cc2-c2ccccc2)c1	8.0	0.2	-2.5	i	-5.64*	-16.9
CCOC(=O)c1ccc(-[n+]2c(-c3ccccc3)cc(-c3ccccc3)cc2-c2ccccc2)cc1	28.3	/	/	i	-13.6*	/
C[C@H](CO)N1C[C@H](C)[C@@H](CN(C)C(=O)Oc2ccc3ccccc3c2)OCc2cn(nn2)CCCC1=O	/	0.4	11.1	/	/	5.2
c1ccc2c(c1)[nH]c1cnccc12	-0.9	0.6	-13.0	i	i	25.4*
O=c1[nH]c2ccccc2n1C1CCN(Cc2ccc(-c3[nH]c4cc5ncnc5cc4nc3-c3ccccc3)cc2)CC1	/	3.1	-2.2	/	/	2.1
Cc1ccc(-c2cc(-c3ccc(C)cc3)[n+](-c3ccccc3)c(-c3ccc(C)cc3)c2)cc1	33.5	16.9*	-3.2	100*	i	16.4
CC(=O)N1CCCSC1=Nc1ccccc1	-0.9	0.1	12.6	i	-29.8*	0.2
O=C1NCN(c2ccccc2)C12CCN(C(c1nnnn1C1CCCCC1)C1CC1)CC2 (stereo not drawn)	/	2.1	12.9	/	/	-8.7
CN1CCN(CC#CCOc2ccc(Cl)cc2)CC1	1.8	-0.2	-3.0	i	i	1.5
c1ccc2c(c1)CN(Cc1ccc3c(c1)OCO3)Cc1cnnn1-2	/	-0.3	-0.3	/	/	27.3*
Cc1[nH]c2ccccc2c1CCN	-1.8	0.0	-8.3	i	i	29.2*
CC(=O)OC1C(O)C2=C3C4(C)C1C(C)(C)C(=O)CC4C3(O)C(OC(C)=O)C1(CC1C)C2=O (stereo not drawn)	/	0.4	-7.1	/	/	-6.8
O=C1NC(=O)C(C2CCCCCC2)C(=O)N1	/	0.2	-15.7	/	i	-11.9
CC1OC(OC2C=C3CCC4C(CCC5(C)C(c6ccc(=O)oc6)CCC45O)C3(C)CC2)C(O)C(OC2OC(CO)C(O)C(O)C2O)C1O (stereo not drawn)	/	0.3	4.8	/	i	-14.4
O=C(COc1ccccc1Cl)N1CCCC(N2CCN(c3ccc(F)cc3)CC2)C1 (stereo not drawn)	0.1	15.2*	7.0	i	i	14.9
SMILES	NTR1 agonist	M1 ag parental	CHO-K1 Ca PAM	ANO1 block	ANO1 activ	CHO-K1 Ca antag
CCOc1ccccc1N=C1SCCCN1C	0.7	1.6	23.3	i	i	-13.4
O=c1[nH]c2ccccc2n1C1CCN(C(c2cccs2)c2nnnn2-c2ccc3c(c2)OCCO3)CC1 (stereo not drawn)	/	6.8	41.9*	/	/	-27.6
O=P1(c2ccccc2)CC=CC1	/	0.2	2.8	/	/	-5.8
CCCCCn1c(=O)c(C(=O)NCc2ccncc2)c(O)c2ccccc21	1.6	-0.3	4.4	25*	i	-6.1
CCN(CC(=O)Nc1ccc(C#N)c(Cl)c1)CC(=O)NC1CCS(=O)(=O)C1 (stereo not drawn)	-0.2	0.4	-18.2	/	i	25.3*
CC(C)N1C(=O)NC(=O)C2(Cc3cc([N+](=O)[O-])ccc3N(C)C2c2ccccc2)C1=O (stereo not drawn)	0.5	25.3*	20.3	i	i	-4.2
CCN(CC)C(=O)c1ccc(NC(=O)c2cccc(S(=O)(=O)N3CCN(Cc4ccccc4)CC3)c2)cc1	1.1	9.0	-18.8	25*	i	29.3*
COc1ccccc1OCC(=O)N1CCCC(N2CCN(c3ccc(F)cc3)CC2)C1 (stereo not drawn)	-0.2	0.5	0.9	i	i	1.1
N#Cc1ccc(NC(=S)N2Cc3ccccc3-n3nncc3C2)cc1	/	3.0	12.8	/	/	-6.1
CCOC(=O)[C@]12Cc3cc(OC)ccc3[C@H]1N(C(C)C)C(=O)c1cc(OC)ccc12	/	2.2	18.8	/	/	-16.0
COc1cccc(C(c2nnnn2-c2ccc3c(c2)OCCO3)N2CCC(n3c(=O)[nH]c4ccccc43)CC2)c1OC (stereo not drawn)	/	6.1	31.3	/	/	-6.1
Cc1ccc(-c2cc(-c3ccc(C)cc3)[n+](-c3ccc(C(=O)[O-])cc3)c(-c3ccc(C)cc3)c2)cc1	10.8	-0.3	-3.4	i	i	-13.7
O=c1[nH]c2ccccc2n1C1CCN(C(c2ccccc2OC(F)(F)F)c2nnnn2-c2ccc3c(c2)OCCO3)CC1 (stereo not drawn)	/	19.6*	33.0	/	/	-18.1
N#Cc1ccc(NC(=O)CN2CCCC2)cc1Cl	1.2	2.9	9.5	i	i	-13.9
O=c1cc(C(F)(F)F)c2cc3c4c(c2o1)CCCN4CCC3	-1.7	88.8*	-9.3	i	i	59.2*
C[C@]12CCC3C(CC[C@H]4C[C@@H](O)CC[C@]34C)C1CC[C@@H]2N (stereo partly drawn)	1.1	18.6*	25.3	/	i	11.4
CC1=C(O)C(=O)C=C2C1=CC=C1C2(C)CCC2(C)C3CC(C)(C(=O)O)CCC3(C)CCC12C (stereo not drawn)	/	5.7	5.7	/	-10.2*	36.9*
Cc1[nH]c2ccccc2c1CCCNC1CCCCC1	-2.0	-0.1	-13.9	i	i	19.5
COC(=O)[C@@H]1N=C(c2ccc(OC)cc2)O[C@]12C(=O)N(C)c1ccc(Cl)cc12	/	1.0	-6.1	/	/	2.3

Assay outcomes as filed in PubChem.
